Screens: PubChem BioAssay, National Center for Advancing Translational Sciences (NCATS)
A-T KAP1 phos: candidate therapy for ataxia-telangiectasia. 0.19% of 320,000 active. AID 485349. Potency, µM (top dose mostly 57.5 µM), for the others: at the top dose activation, hits mostly activators. F2112 A-T fibroblasts, KAP-1 phosphorylation AlphaLISA; neocarzinostatin DNA damage 30 min before lysis; further: potency means the concentration at half of the fitted maximal effect; % of control where 0% means no effect; nearly all actives have a fitted effect of over 45% in size
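ATM-like activity read as KAP-1 phosphorylation via AlphaLISA donor/acceptor antibody pairs after lysis and 6 hr at 25C. Cells were ATM-null patient fibroblasts (F2112, hTERT), dosed 60 min, then exposed to the DSB inducer NCS for 30 min.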
CCT modulator: cytosolic chaperonin activity modulation. AID 651819. purified chaperonin ATPase assay, HTRF ADP detection, 30 min. activity change, % (test concentration not listed), hits read low. 0.3% of 360,000 active; in the data active means activity change below about -30%; further: on the % scale 0 is the no-effect control and ±100 the full control effect
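TRiC at 40 or 20 nM final (batch-dependent) in 30 mM Tris pH 7.4, 100 mM KCl, 5 mM MgCl2, 1 mM DTT, with compound at single 76 uM and 10 uM ATP, 30 min at 37 deg C. ADP detected by HTRF Transcreener, 665/615 ratio.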
Nrf2 ARE act: Nrf2 pathway activation; Potency, µM (highest dose often 46.1 µM), for the others: at the highest dose activation, most hits filed as activators; AREc32 ARE-luciferase reporter (MCF7-derived line), luminescence, 24 h; 0.31% of 410,000 active; further: potency means the concentration at half of the fitted maximal effect; % of control where 0% means no effect; nearly all actives have a fitted effect of over 65% in size
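Luminescent ARE reporter assay in AREc32_Fluc cells: overnight plating at 37 deg C, 24 hr compound incubation, Steady-Glo added, 30 min RT before reading.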
TCR act: T cell receptor activation | primary human leukocytes, anti-CD3, IL-2 HTRF, 48 h | Potency, µM (series often up to 9.22 µM), without a hit: top-dose activation of IL-2 secretion, actives largely listed as activators | 330,000 tested, under 10 active; further: % of control where 0% means no effect
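Human primary leukocytes + a-CD3 beads + cpd, 48 hr; IL-2 in supernatant by HTRF (ex 320nm / em 665nm). No co-stimulatory signal supplied.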
Nrf2 inh: blocks Nrf2 signaling | A549 ARE-Fluc reporter, luciferase luminescence, 18-24 h | AID 504444 | 2.1% of 360,000 active | Potency, µM (highest dose often 46 µM), without a hit: at the top dose activity change, negative = inhibition, hits mostly inhibitors; further: potency means the concentration at half of the fitted maximal effect; on the % scale 0 is the no-effect control and ±100 the full control effect; nearly all actives have a fitted effect of over 60% in size
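Two sequential reads on A549 ARE_Fluc cells exposed to compound for 18-24 h: a CellTiter-Fluor fluorescence read for viability, then a luciferase luminescence read for Nrf2/ARE activity.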
A549 viability: counter-screen for Nrf2 inhibitors: cytotoxicity in A549 cells; A549 ARE-Fluc cells, CellTiter-Fluor viability, 18-24 h; Potency, µM (doses to about 46 µM), without a hit: at the top dose activity change, negative = cytotoxicity, hits mostly inhibitors; 0.16% of 390,000 active; further: potency means the concentration at half of the fitted maximal effect; on the % scale 0 is the no-effect control and ±100 the full control effect
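Cytotoxicity counterscreen: CellTiter-Fluor fluorescence was measured in A549 ARE_Fluc cells after 18-24 h of compound exposure in a concentration series. The subsequent BugLite luminescent read reports ARE-luciferase activity.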
Numbers without * were called inactive; [ ] = dose if it differs, or a comment. Most compounds without a hit are left out; they make up all but 2.6% or so of the library. Unless noted, the call rests on the fitted dose curve; in most records, active means well fitted curve in the direction sought with a large enough effect; inconclusive means small, poorly fitted or top-dose-only effect, or another doubt; inactive means no such curve, though single readings can be large; an effect the other way counts as inactive or inconclusive.

What do the screens show for `COC(=O)c1c(NC(=O)c2ccco2)sc(C(=O)N(C)C)c1C`?
A-T KAP1 phos: -1%; CCT modulator: 1; Nrf2 ARE act: 13µM*; TCR act: -1%[46.1 µM]; Nrf2 inh: 0%; A549 viability: 0%

What do the screens show for `Cc1ccc(NC(=O)NC(=O)CN2CCN(c3ccc(O)cc3)CC2)c(C)c1`?
A-T KAP1 phos: -1%; CCT modulator: -4; Nrf2 ARE act: 0%; TCR act: 2%; Nrf2 inh: 23µM*; A549 viability: -14%

How did COc1ccc(/C=N/NC(=O)c2cccc([N+](=O)[O-])c2)cc1OC(=O)c1ccccc1 do in these assays?
A-T KAP1 phos: -2%; CCT modulator: -2; Nrf2 ARE act: 6%; TCR act: -17%; Nrf2 inh: -13%; A549 viability: -16%

How did Fc1cccc(Cl)c1C1Nc2cccc3cccc(c23)N1 do in these assays?
A-T KAP1 phos: 0%; CCT modulator: 0; Nrf2 ARE act: inconclusive; TCR act: -1%; Nrf2 inh: -21%; A549 viability: -9%

What do the screens show for `C=CCN1c2ccccc2[C@]23C[C@@H](C(=O)OC)N(C(C)=O)C2=NC(C(=O)OC)=C(C(=O)OC)[C@H]13`?
A-T KAP1 phos: 13µM*; CCT modulator: -2; Nrf2 ARE act: 0%; TCR act: -1%; Nrf2 inh: 6%; A549 viability: -7%

Results for C(=NN1CCCCCC1)c1cccc2ccccc12 ?
CCT modulator: 0; Nrf2 ARE act: 3%; TCR act: 2%; Nrf2 inh: inconclusive; A549 viability: 9%

Results for O=C1CC[C@H](OCc2ccccc2)CCN1[C@H](CSc1ccccc1)Cc1ccccc1 ?
A-T KAP1 phos: 9%; CCT modulator: 2; Nrf2 ARE act: 5%; TCR act: 4%; Nrf2 inh: 4%; A549 viability: 1%

Results for C(=N\NCc1ccccc1)/c1ccc2ncccc2c1 ?
A-T KAP1 phos: 4%; CCT modulator: 2; Nrf2 ARE act: 0%; TCR act: -22%; Nrf2 inh: inconclusive; A549 viability: 0%

Results for O=C(Nc1ccccc1)c1ccc(S(=O)(=O)Nc2cccc(O)c2)cc1 ?
A-T KAP1 phos: -5%; CCT modulator: 0; Nrf2 ARE act: 0%; TCR act: -5%; Nrf2 inh: inconclusive; A549 viability: -1%

Results for O=C(Nc1ccccc1O)c1ccc(Cl)cc1 ?
A-T KAP1 phos: 10%; CCT modulator: -4; Nrf2 ARE act: 13µM*; TCR act: 0%; Nrf2 inh: inconclusive; A549 viability: 0%

What do the screens show for `N/C(=N\NC(=O)c1sccc1OCc1ccc(Cl)cc1Cl)c1ccccn1`?
A-T KAP1 phos: 3%; CCT modulator: -1; Nrf2 ARE act: -1%; TCR act: -5%; Nrf2 inh: inconclusive; A549 viability: -21%

What do the screens show for `CC1CC=CC2C1C(=O)N(Cc1ccccc1)C2c1ccc2ccccc2c1-c1ccc(N(C)C)cc1` (stereo not given)?
Nrf2 inh: 17%; A549 viability: 0%

What do the screens show for `CC(C)(C)NC(=O)NC(=O)CN1CCN(c2ccc(O)cc2)CC1`?
A-T KAP1 phos: 1%; CCT modulator: 1; Nrf2 ARE act: 0%; TCR act: 7%; Nrf2 inh: 21µM*; A549 viability: -21%

What do the screens show for `CCN(C(=O)Cn1nc(Cc2cccnc2)c2ccccc2c1=O)c1cc(C)ccc1C`?
Nrf2 ARE act: 1%; Nrf2 inh: 18µM*; A549 viability: 18%

What do the screens show for `Cc1cccc(C)c1OCc1cc(C(=O)N(Cc2c(C)nn(C)c2C)C2CC2)no1`?
A-T KAP1 phos: 1%; CCT modulator: -1; Nrf2 ARE act: -1%; TCR act: 2%; Nrf2 inh: 23µM*; A549 viability: -8%

How did Cc1ccc2[nH]c(=O)c(CN(Cc3cccs3)Cc3nnnn3Cc3ccccc3)cc2c1 do in these assays?
A-T KAP1 phos: 2%; CCT modulator: -3; Nrf2 ARE act: 3%; TCR act: 1%; Nrf2 inh: inconclusive; A549 viability: -24%

How did Cc1ccc2c(c1)nnn2C1CCN(CC(=O)N(c2ccccc2)c2ccccc2)CC1 do in these assays?
A-T KAP1 phos: 3%; CCT modulator: 1; Nrf2 ARE act: 2%; TCR act: 3%; Nrf2 inh: 15µM*; A549 viability: inconclusive

Results for COc1ccccc1CNC(=O)c1ccc2nc3[nH]c4ccccc4c3nc2c1 ?
A-T KAP1 phos: 1%; CCT modulator: -1; Nrf2 ARE act: 26%; TCR act: -3%[46.1 µM]; Nrf2 inh: 15µM*; A549 viability: inconclusive

How did Cc1cc(OCC(=O)Nc2cccc(S(=O)(=O)N3CCCC3)c2)ccc1Cl do in these assays?
A-T KAP1 phos: -4%; CCT modulator: 4; Nrf2 ARE act: 3%; TCR act: -1%; Nrf2 inh: 16µM*; A549 viability: -16%

How did COc1ccc2nc(NC(=O)C3CCN(S(=O)(=O)c4cccc5nsnc45)CC3)sc2c1 do in these assays?
A-T KAP1 phos: 0%; CCT modulator: 0; Nrf2 ARE act: 0%; TCR act: 23%; Nrf2 inh: 16µM*; A549 viability: -20%

How did CCOc1ccccc1-c1c2cc(O)c(=O)cc-2oc2cc(O)c(O)cc12 do in these assays?
A-T KAP1 phos: -13%; CCT modulator: -1; Nrf2 ARE act: -1%; TCR act: 6%[46.1 µM]; Nrf2 inh: inconclusive; A549 viability: 18µM*

What do the screens show for `COc1cc(OC)c(NC(=O)Nc2ccc3c(c2)N(C)C(=O)c2ccccc2S3)cc1Cl`?
Nrf2 ARE act: -1%; Nrf2 inh: 21µM*; A549 viability: -18%

Results for COC(=O)c1cc2oc(C)cc2n1Cc1ccc(C)cc1 ?
Nrf2 ARE act: 1%; A549 viability: inconclusive

What do the screens show for `CC(C)(C)c1ccc(NC(=O)N2CCN(c3ccc([N+](=O)[O-])cn3)CC2)cc1`?
A-T KAP1 phos: -2%; CCT modulator: 1; Nrf2 ARE act: 4%; TCR act: 3%; Nrf2 inh: 13µM*; A549 viability: -8%
